PubChem BioAssay AID588683 (Broad Institute, 2011)
Potency and affinity values are given separately. The source made the active and inactive calls. The rule behind the calls is not given here.

Molecular target: Kelch-like ECH-associated protein 1 (Homo sapiens) + Nuclear factor erythroid 2-related factor 2 (Homo sapiens) (UniProt Q14145+Q16236)
Assay: disruptors of Keap1 binding to Nrf2 peptide – biochemical, fluorescence polarization, cherry-picked samples, dose response (AID 588683);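 note: Kelch domain of Keap1 binding a fluorescein-labelled 9mer Nrf2 peptide; more negative means stronger inhibition of peptide binding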
Conditions: plate reader; series mostly up to 26 µM; activity change, negative = inhibition: at the top concentration

Chain of Kelch-like ECH-associated protein 1 (Homo sapiens) + Nuclear factor erythroid 2-related factor 2 (Homo sapiens) (Q14145 whole entry, looked up, the tested form may be a part): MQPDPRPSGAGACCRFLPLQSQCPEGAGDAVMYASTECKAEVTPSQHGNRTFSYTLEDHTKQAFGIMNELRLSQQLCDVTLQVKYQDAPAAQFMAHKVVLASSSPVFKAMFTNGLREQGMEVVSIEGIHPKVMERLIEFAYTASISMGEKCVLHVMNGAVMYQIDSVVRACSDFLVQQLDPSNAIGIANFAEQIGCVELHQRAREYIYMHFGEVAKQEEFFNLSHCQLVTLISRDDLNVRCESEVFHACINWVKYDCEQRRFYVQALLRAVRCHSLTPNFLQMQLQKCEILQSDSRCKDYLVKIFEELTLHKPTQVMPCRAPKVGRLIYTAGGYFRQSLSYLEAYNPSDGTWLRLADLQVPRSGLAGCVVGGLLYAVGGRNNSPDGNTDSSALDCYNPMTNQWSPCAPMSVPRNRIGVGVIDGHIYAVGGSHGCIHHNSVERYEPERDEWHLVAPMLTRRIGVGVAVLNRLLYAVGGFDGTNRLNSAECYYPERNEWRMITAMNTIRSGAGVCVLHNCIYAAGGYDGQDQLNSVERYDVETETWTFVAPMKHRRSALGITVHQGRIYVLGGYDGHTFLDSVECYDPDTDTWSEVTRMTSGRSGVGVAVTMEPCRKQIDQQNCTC
Chain of Kelch-like ECH-associated protein 1 (Homo sapiens) + Nuclear factor erythroid 2-related factor 2 (Homo sapiens) (Q16236 whole entry, looked up, the tested form may be a part): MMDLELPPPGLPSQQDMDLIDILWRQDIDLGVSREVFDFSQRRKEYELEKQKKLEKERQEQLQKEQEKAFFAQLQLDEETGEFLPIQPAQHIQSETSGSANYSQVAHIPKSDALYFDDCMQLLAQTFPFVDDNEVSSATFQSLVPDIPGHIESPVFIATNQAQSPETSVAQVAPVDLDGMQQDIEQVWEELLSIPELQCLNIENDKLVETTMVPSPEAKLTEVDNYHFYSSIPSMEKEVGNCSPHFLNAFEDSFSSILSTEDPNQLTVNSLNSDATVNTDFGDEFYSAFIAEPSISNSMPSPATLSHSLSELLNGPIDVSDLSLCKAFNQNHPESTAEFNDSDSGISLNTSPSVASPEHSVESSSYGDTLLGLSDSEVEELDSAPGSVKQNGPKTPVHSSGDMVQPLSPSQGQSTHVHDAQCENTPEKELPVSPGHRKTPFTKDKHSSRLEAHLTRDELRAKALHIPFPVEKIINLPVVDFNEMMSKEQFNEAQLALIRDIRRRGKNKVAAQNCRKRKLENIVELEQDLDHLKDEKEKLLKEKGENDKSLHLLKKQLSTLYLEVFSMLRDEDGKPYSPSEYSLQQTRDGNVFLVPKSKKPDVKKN

Activity change, negative = inhibition, inactive:
O=c1[nH]c(=S)[nH]c2c1C(c1ccc(Br)cc1)c1c([nH]c(=S)[nH]c1=O)O2 -2.56%
S=C1SCN(CC2CC2)CN1CC1CC1 -13.5%
CCN(CC)c1ccc(C2Nc3cccc4cccc(c34)N2)cc1 10.9%
